Data published in PubChem BioAssay (NCATS).
Values joined by “and” are separate entries in the source; they are usually repeats but may differ in a detail not shown here. Equal values may be shown once. Records with an inconclusive call do not appear. Where a structure was tested more than once in an assay, its records may differ in their call. Active and inactive are the calls of the source. Calls come from the whole dose curve; as a rule, active = well fitted inhibition curve with a large enough effect; inconclusive = small, poorly fitted or top-dose-only effect; inactive = no such curve, though single readings can be large or run the other way.
% is set by controls: 0 for no effect and ±100 for the full control effect; potency is the fitted concentration of half-maximal effect.

Each compound was assayed against M-phase phosphoprotein 8 (Homo sapiens) (UniProt Q99549) (assay: qHTS Validation Assay for Inhibitors for MPP8 Chromodomain Interactions with Methylated Histone Tails (AID 488949; note: nearly all actives have a fitted effect of over 55% in size;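 for activity change, negative = inhibition: 50 nM MPP8 with 50 nM peptide preformed then compounds added for 30 min; AlphaScreen signal from MPP8 chromodomain bound to biotinylated H3K9me3 peptide; top concentration of the series differs between compounds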)). Conditions: AlphaScreen MPP8 binding to H3K9me3 peptide; series mostly up to 57.1 µM; activity change, negative = inhibition: at the top concentration.
Chain of M-phase phosphoprotein 8 (Homo sapiens) (Q99549 whole entry, looked up): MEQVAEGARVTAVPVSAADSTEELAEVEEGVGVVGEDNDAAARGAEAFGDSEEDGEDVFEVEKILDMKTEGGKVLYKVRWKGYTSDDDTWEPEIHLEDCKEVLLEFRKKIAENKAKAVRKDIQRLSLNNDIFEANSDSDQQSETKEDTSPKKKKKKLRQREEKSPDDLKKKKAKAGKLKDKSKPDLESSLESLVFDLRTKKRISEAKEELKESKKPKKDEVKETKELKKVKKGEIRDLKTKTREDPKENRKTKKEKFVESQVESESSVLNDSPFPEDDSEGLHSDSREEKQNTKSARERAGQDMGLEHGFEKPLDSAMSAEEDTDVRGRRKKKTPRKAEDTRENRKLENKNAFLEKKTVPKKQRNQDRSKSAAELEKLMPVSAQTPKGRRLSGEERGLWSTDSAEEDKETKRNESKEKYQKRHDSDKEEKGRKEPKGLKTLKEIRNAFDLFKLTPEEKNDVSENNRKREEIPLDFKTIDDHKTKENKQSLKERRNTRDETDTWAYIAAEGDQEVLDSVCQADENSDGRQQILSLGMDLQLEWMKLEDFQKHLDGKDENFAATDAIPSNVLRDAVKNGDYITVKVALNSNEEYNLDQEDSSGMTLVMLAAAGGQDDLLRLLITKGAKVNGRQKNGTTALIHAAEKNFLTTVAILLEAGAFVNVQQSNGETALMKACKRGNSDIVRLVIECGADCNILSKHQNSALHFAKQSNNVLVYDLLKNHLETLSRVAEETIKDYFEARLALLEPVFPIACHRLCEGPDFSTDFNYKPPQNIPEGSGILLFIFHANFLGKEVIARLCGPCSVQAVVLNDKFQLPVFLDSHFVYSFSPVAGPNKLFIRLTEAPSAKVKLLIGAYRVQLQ
Outline: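 50 nM MPP8 + 50 nM b-H3K9me3 peptide, PBS pH 7.4/0.01% Tween-20, 30 min RT; + cpd 30 min RT; + AlphaScreen donor/Ni-chelate acceptor beads 10 ug/mL final, 30 min dark; luminescence read.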
In the case of `C[N+](C)(C)CC#CCOC(=O)Nc1cccc(Cl)c1`, the Potency is reported as “inactive”. In the case of `Oc1ccc2c3c1O[C@H]1c4oc5ccccc5c4C[C@@]4(O)C(C2)N(CC2CC2)CCC314` (stereo partly specified), the Potency is reported as “inactive”. `CN1CCC(c2c[nH]c3ccc(O)cc23)CC1` was tested, and the Potency was “inactive”. `COC(=O)N1CCN(C(=O)Cc2ccc(Cl)c(Cl)c2)C(CN2CCCC2)C1` (stereo unspecified) was tested, and the Potency was “inactive”. For `COc1ccc2c(c1)C13CCCCC1C(C2)N(C)CC3` (stereo unspecified), the Potency was “inactive”. For `C[C@]12Cc3cn4c(nc3C=C1CCC1C2CC[C@@]2(C)[C@H]1CC[C@@]2(O)C#N)nc1ccccc14` (stereo partly specified), the Potency was “inactive”. `CCCn1c(=O)c2[nH]c(C3CCCC3)nc2n(CCCOC(=O)c2ccc(S(=O)(=O)F)cc2)c1=O` was tested, and the Potency was “inactive”. With `Cc1cc([C@@H]2CCCN2C)on1` the “activity change, negative = inhibition” value was 4.76% (inactive). In the case of `CNC(=O)OCC[N+](C)(C)C`, the “activity change, negative = inhibition” value is reported as -8.26% [at 114 µM] (inactive). For `N=C(N)c1ccc(CS(=O)(=O)F)cc1`, the “activity change, negative = inhibition” value was -1.29% (inactive). For `C[N+]1(C)CCOC(O)(c2ccc(-c3ccc(C4(O)C[N+](C)(C)CCO4)cc3)cc2)C1` (stereo unspecified), the Potency was “inactive”. For `C[N+]1(C)C2CCC1CC(OC(=O)c1c[nH]c3ccccc13)C2` (stereo unspecified), the Potency was “inactive and 8.44 µM (active)”. For `NC(N)=Nc1ccc2[nH]c3c(c2c1)C[C@@]1(O)[C@H]2Cc4ccc(O)c5c4[C@@]1(CCN2CC1CC1)[C@H]3O5`, the Potency was 31.6 µM (active) and 2.12 µM (active). For `Nc1ccc(CCN2CCN(c3cccc(C(F)(F)F)c3)CC2)cc1`, the “activity change, negative = inhibition” value was -1.29% (inactive). In the case of `Cc1[nH]c2ccc(O)cc2c1CCN`, the Potency is reported as “inactive”. With `C=CCN1CC[C@]23c4c5ccc(O)c4O[C@H]2/C(=N/NC(=O)c2ccccc2)CC[C@@]3(O)[C@H]1C5` the Potency was “inactive”. `C[C@@H]1O[C@H](C[N+](C)(C)C)CS1` was tested, and the Potency was “inactive”. In the case of `CC(N)Cc1c[nH]c2ccc(OCc3cccs3)cc12` (stereo unspecified), the “activity change, negative = inhibition” value is reported as -0.751% (inactive). In the case of `NC(C(=O)O)c1cc(=O)[nH]o1` (stereo unspecified), the Potency is reported as “inactive”. With `CN(N=O)c1cc(O)ccc1O` the Potency was 8.91 µM (active).

What follows are compounds tested against Chromobox protein homolog 1 (Homo sapiens) (UniProt P83916) (assay: qHTS Validation Assay for Inhibitors of HP1-beta Chromodomain Interactions with Methylated Histone Tails (AID 488953; note: nearly all actives have a fitted effect of over 50% in size;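 for activity change, negative = inhibition: loss of AlphaScreen luminescence from HP1-beta binding biotinylated H3K9me3 peptide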)). Conditions: HP1-beta chromodomain / methylated histone peptide binding assay; series mostly up to 114 µM; activity change, negative = inhibition: at the top concentration.
Chain of Chromobox protein homolog 1 (Homo sapiens) (P83916 whole entry, looked up): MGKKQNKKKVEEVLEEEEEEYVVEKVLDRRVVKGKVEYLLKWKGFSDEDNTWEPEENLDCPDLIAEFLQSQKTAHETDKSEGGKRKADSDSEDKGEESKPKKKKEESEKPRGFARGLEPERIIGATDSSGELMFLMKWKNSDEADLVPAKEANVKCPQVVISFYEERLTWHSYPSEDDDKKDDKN
Outline: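 Compounds pinned into a preassembled complex of HP1-beta and trimethyl-K9 histone H3(1-18) biotin peptide (50 nM each; PBS pH 7.4, 0.01% Tween-20). After 30 min, bead-based AlphaScreen detection followed.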
For `CCCC[N+]1(C)C2CC(OC(=O)[C@H](CO)c3ccccc3)CC1C1OC12` (stereo partly specified), the “activity change, negative = inhibition” value was 40.4% [at 57.1 µM] (inactive). With `COc1ccc2c(c1)[C@@]13CCCC[C@H]1[C@@H](C2)NCC3` the “activity change, negative = inhibition” value was -10% (inactive). With `O=c1c2ccccc2[se]n1-c1ccccc1` the Potency was 25.1 µM (active). `c1ccc2cc(CC3=NCCN3)ccc2c1` was tested, and the “activity change, negative = inhibition” value was -8.68% (inactive). For `Ic1ccccc1CNC1C2CCN(CC2)C1C(c1ccccc1)c1ccccc1` (stereo unspecified), the Potency was 44.7 µM (active). For `OCc1cnc[nH]1`, the “activity change, negative = inhibition” value was 6.77% (inactive). For `CC(C)NP(=O)(NC(C)C)OP(=O)(NC(C)C)NC(C)C`, the “activity change, negative = inhibition” value was -7.41% (inactive). For `C=CCN(C1=NCCN1)c1c(Cl)cccc1Cl`, the “activity change, negative = inhibition” value was -1.35% (inactive). `C[N+]1(C)CCc2cc3c(cc2[C@H]1[C@@H]1OC(=O)c2c1ccc1c2OCO1)OCO3` was tested, and the “activity change, negative = inhibition” value was -3.14% (inactive). `COc1ccc2c(c1)/C(=C/c1cnc[nH]1)C(=O)N2` was tested, and the “activity change, negative = inhibition” value was -14.5% (inactive). `COc1ccc(CNC(=O)/C=C/c2ccc3[nH]cc(CCN(C)C)c3c2)cc1` was tested, and the “activity change, negative = inhibition” value was -1.4% (inactive). In the case of `CO[C@H]1CC=C2CCN3CCC4=C(CC(=O)OC4)[C@]23C1`, the “activity change, negative = inhibition” value is reported as 0.298% (inactive). In the case of `CCCCCCCCCCCCCC(=O)O[C@@H]1[C@@H](C)[C@@]2(O)[C@@H](C=C(CO)C[C@@]3(O)C(=O)C(C)=C[C@@H]23)C2C(C)(C)[C@@]21OC(C)=O` (stereo partly specified), the “activity change, negative = inhibition” value is reported as 29.5% [at 57.1 µM] (inactive). In the case of `Oc1ccc2c3c1O[C@H]1c4[nH]c5ccccc5c4C[C@@]4(O)C(C2)N(CC2CC2)CCC314` (stereo partly specified), the “activity change, negative = inhibition” value is reported as -9.41% (inactive). With `CN1CC[C@@]2(C)c3cc(O)ccc3N(C)C12` (stereo partly specified) the Potency was 0.0095 µM (active). In the case of `C[N+](C)(C)CC#CCOC(=O)Nc1cccc(Cl)c1`, the “activity change, negative = inhibition” value is reported as -1.45% (inactive). For `Oc1ccc2c3c1O[C@H]1c4oc5ccccc5c4C[C@@]4(O)C(C2)N(CC2CC2)CCC314` (stereo partly specified), the “activity change, negative = inhibition” value was -6.75% (inactive). `CN1CCC(c2c[nH]c3ccc(O)cc23)CC1` was tested, and the “activity change, negative = inhibition” value was 6.68% (inactive). `COc1ccc2c(c1)C13CCCCC1C(C2)N(C)CC3` (stereo unspecified) was tested, and the “activity change, negative = inhibition” value was -8.19% (inactive). `C[C@]12Cc3cn4c(nc3C=C1CCC1C2CC[C@@]2(C)[C@H]1CC[C@@]2(O)C#N)nc1ccccc14` (stereo partly specified) was tested, and the “activity change, negative = inhibition” value was -1.93% (inactive). In the case of `CCCn1c(=O)c2[nH]c(C3CCCC3)nc2n(CCCOC(=O)c2ccc(S(=O)(=O)F)cc2)c1=O`, the “activity change, negative = inhibition” value is reported as -0.546% (inactive). For `Cc1cc([C@@H]2CCCN2C)on1`, the “activity change, negative = inhibition” value was -10.1% (inactive). `N=C(N)c1ccc(CS(=O)(=O)F)cc1` was tested, and the “activity change, negative = inhibition” value was 5.08% (inactive). With `C[N+]1(C)CCOC(O)(c2ccc(-c3ccc(C4(O)C[N+](C)(C)CCO4)cc3)cc2)C1` (stereo unspecified) the “activity change, negative = inhibition” value was -9.68% (inactive). With `C[N+]1(C)C2CCC1CC(OC(=O)c1c[nH]c3ccccc13)C2` (stereo unspecified) the “activity change, negative = inhibition” value was 23.4% (inactive). For `NC(N)=Nc1ccc2[nH]c3c(c2c1)C[C@@]1(O)[C@H]2Cc4ccc(O)c5c4[C@@]1(CCN2CC1CC1)[C@H]3O5`, the Potency was 28.2 µM (active). In the case of `CC(=O)c1c(O)c(C)c(O)c(Cc2c(O)c3c(c(C(=O)/C=C/c4ccccc4)c2O)OC(C)(C)C=C3)c1O`, the Potency is reported as 12.6 µM (active). In the case of `C=CCN1CC[C@]23c4c5ccc(O)c4O[C@H]2/C(=N/NC(=O)c2ccccc2)CC[C@@]3(O)[C@H]1C5`, the “activity change, negative = inhibition” value is reported as -14.2% (inactive). For `C[C@@H]1O[C@H](C[N+](C)(C)C)CS1`, the “activity change, negative = inhibition” value was -3.17% (inactive). With `NC(C(=O)O)c1cc(=O)[nH]o1` (stereo unspecified) the “activity change, negative = inhibition” value was -5.83% (inactive). For `CN(N=O)c1cc(O)ccc1O`, the Potency was 50.1 µM (active).
